The record followed here is PubChem BioAssay AID2391 (Southern Research Specialized Biocontainment Screening …, 2010).

Screen size: about 310,000 compounds; about 410 (0.13%) were called active. Not shown: some 2% with an inconclusive outcome. How the calls were made is not given here. The list is a sample of the results. Entries with a potency or affinity are not part of this list.

The experiment can be described thus: RSV antiviral activity via CPE protection, HEp-2 cells, primary 10 µM value included (AID 2391). Particulars: RSV-induced CPE inhibition, at 10 µM, stronger effect = higher value.
For `CCOC(=O)NC(Nc1ccc(C)cn1)(C(F)(F)F)C(F)(F)F`, the CPE inhibition was 0.51% (inactive).

As to `Cc1cccc(C(=O)NC2CCN(CC(=O)N3CCOCC3)CC2)c1`, the CPE inhibition is 0.56% (inactive).

For `c1ccc(-c2nnc3ccc(N4CCCC4)nn23)cc1`, the CPE inhibition was 13.9% (inactive).

Regarding `O=C(c1ccc(Br)o1)N1CCN(c2ccc3nnc(-c4ccc(F)cc4)n3n2)CC1`, the CPE inhibition was 1.21% (inactive).

For `COc1cc(F)ccc1CN1CCC(n2nccc2NC(=O)C2CCOC2)CC1` (stereo not given), the CPE inhibition is -1% (inactive).

In the case of `COc1ccc(-n2c(C)cc(C(=O)Cn3nnc4ccccc4c3=O)c2C)cc1`, the CPE inhibition is 2.15% (inactive).

On to `Cc1cc(C(=O)Cn2nnc3ccccc3c2=O)c(C)n1-c1c(C)n(C)n(-c2ccccc2)c1=O`, for which the CPE inhibition is 2.35% (inactive).

As for `CN(C)c1ccc(CN(CC2CCCO2)C(=O)c2cccs2)cc1` (stereo not given), the CPE inhibition was -0.5% (inactive).

For the molecule `Cn1c(=O)c2c(n(Cc3ccccc3)c1=O)NC(=O)C2CC(=O)O` (stereo not given), the CPE inhibition is 0.62% (inactive).

For `Cc1ccccc1OCCC(=O)Nc1ccc2c(C)cc(=O)oc2c1`, the CPE inhibition is 1.79% (inactive).

For `CCC(C)n1c(SCC(=O)Nc2ccccc2C(F)(F)F)nc2ccsc2c1=O` (stereo not given), the CPE inhibition is 13.6% (inactive).

In the case of `COCCN(C(=O)C1CC1)c1nnc(-c2cccc(C)c2)s1`, the CPE inhibition was 14% (inactive).

Consider `COCCN(C(=O)C(C)C)c1nnc(-c2ccc(C)cc2)s1`, for which the CPE inhibition is 1.29% (inactive).

As to `C=CCc1cccc(/C=N/NC(=O)c2ccccc2OC)c1O`, the CPE inhibition is 4.29% (inactive).

Consider `COc1ccc(Nc2ccccc2C(=O)O)cc1`, for which the CPE inhibition is -0.36% (inactive).

For `O=C(O)c1ccccc1Nc1ccccc1C(=O)O`, the CPE inhibition was 0.65% (inactive).

Turning to `O=C(O)c1ccccc1Nc1ccccc1`, the CPE inhibition is 2.02% (inactive).

Consider `O=C(O)c1cc([N+](=O)[O-])ccc1Nc1ccccc1`, for which the CPE inhibition is 2.12% (inactive).

Regarding `O=C(NCCOc1ccccc1Cl)c1ncn[nH]1`, the CPE inhibition is 0.27% (inactive).

Take `CSc1ccc(S(=O)(=O)NCCSC(C)(C)C)cc1`: the CPE inhibition was -1.64% (inactive).

`COc1cc(CC2COC(c3ccc(O)c(OC)c3)C2COC(C)=O)ccc1O` (stereo not given): the CPE inhibition was 5.55% (inactive).

Take `CCOC(=O)CCCNC(=O)CCNC(=O)c1ccc(OCCC(C)C)cc1`: the CPE inhibition is -2.65% (inactive).

`Cc1ccc(C(=O)N2CCN(c3ccc(NC(=O)c4cccs4)cc3)CC2)cc1`: the CPE inhibition is 3.02% (inactive).

`Cc1ccc(OCc2cc(C(=O)NCc3cnn(-c4cccc(F)c4)c3)no2)cn1`: the CPE inhibition is -0.86% (inactive).

Consider `Cc1nn(-c2ccccc2)c(C)c1/C=N/N1CCN(c2ccccc2)CC1`, for which the CPE inhibition was 2.1% (inactive).

Consider `Cc1nn(-c2ccccc2)c(C)c1/C=N/O`, for which the CPE inhibition was 5.01% (inactive).

For the molecule `CC(=O)N1c2ccccc2Nc2ccccc21`, the CPE inhibition was 0.92% (inactive).

On to `CC(C)(C)C(=O)CC1(O)C(=O)N(Cc2ccccc2)c2ccccc21` (stereo not given), for which the CPE inhibition is 1.23% (inactive).

Regarding `COc1cccc(NC(=O)CSc2nc3ccccc3nc2N2CCOCC2)c1`, the CPE inhibition was 1.87% (inactive).

Take `Cc1cc(C)cc(NC(=O)CSc2nc3ccccc3nc2N2CCCCC2)c1`: the CPE inhibition is -0.51% (inactive).

On to `COc1ccc(NC(=O)CSc2nc3ccccc3nc2N2CCCC2)cc1`, for which the CPE inhibition was 5.07% (inactive).

As for `Cc1cccc(NC(=O)CSc2nc3ccccc3nc2N2CCCC2)c1`, the CPE inhibition is 43.3% (inactive).

On to `O=C(CCN1c2ccccc2Sc2ccccc21)OCC(=O)N1CCN(C(=O)c2ccco2)CC1`, for which the CPE inhibition is 5.26% (inactive).

As to `Cc1cc(C)cc(NC(=O)c2ccc(CNc3c(N4CCCC4)c(=O)c3=O)cc2)c1`, the CPE inhibition was 2.89% (inactive).

Turning to `CCOC(=O)/C(C#N)=C/c1c(N2CCN(C)CC2)nc2c(C)cccn2c1=O`, the CPE inhibition is 1.42% (inactive).

As to `COc1ccc(NC(=S)N2CCN(c3ccccc3)CC2)c(OC)c1`, the CPE inhibition was 3.36% (inactive).

As to `CC(Sc1n[nH]c(N)n1)C(=O)Nc1ccccc1-c1ccccc1` (stereo not given), the CPE inhibition is -0.4% (inactive).

With `OCC1(CCOc2ccccc2)CCN(Cc2ccncc2)CC1`, the CPE inhibition is -0.49% (inactive).

With `CCOC(=O)C1(CCOc2ccccc2)CCN(Cc2cccn2-c2ncccn2)CC1`, the CPE inhibition was -2.95% (inactive).

For the molecule `COc1cc(OC)c(OC)cc1/C=N/NC(=O)c1cccc(S(=O)(=O)N2CCOCC2)c1`, the CPE inhibition is 0.2% (inactive).

Consider `Cc1cccc(NC(=O)C2CCN(S(=O)(=O)c3ccc4c(c3)NC(=O)CO4)CC2)c1C`, for which the CPE inhibition was 0.6% (inactive).

`O=C(c1cc2cc(Cl)ccc2[nH]1)N1CCN(C(=O)c2ccco2)CC1`: the CPE inhibition is 1.05% (inactive).

For the molecule `O=C(O)c1[nH]c2ccc(Cl)cc2c1CC(=O)N1CCN(C(=O)c2ccco2)CC1`, the CPE inhibition is 0.74% (inactive).

With `CCOc1ccc(-c2nnc3ccc(SCC(=O)N4CCCCC4)nn23)cc1`, the CPE inhibition is 1.74% (inactive).

`CCOc1ccc(CNC(=O)CCCn2nc(C)c3c(C)n(-c4ccc(C)cc4)nc3c2=O)cc1`: the CPE inhibition was 12.6% (inactive).

Regarding `COc1cccc(C(=O)NC(=S)Nc2ccc(Cl)c(C(=O)O)c2)c1`, the CPE inhibition was 1.26% (inactive).

Take `Cc1ccc(Nc2c([N+](=O)[O-])cc(C(=O)N3CC(=O)Nc4ccccc43)cc2[N+](=O)[O-])c(C)c1`: the CPE inhibition is -0.4% (inactive).

Turning to `Cc1cccc(Nc2c([N+](=O)[O-])cc(C(=O)N3CC(=O)Nc4ccccc43)cc2[N+](=O)[O-])c1`, the CPE inhibition is 3.38% (inactive).

Consider `CCOc1cc(/C=C/c2nc3cc(C)c(C)cc3s2)ccc1OCC(=O)N1CCOCC1`, for which the CPE inhibition was 15.4% (inactive).

For `CCN1CCCC(CO)(Cc2ccccc2)C1` (stereo not given), the CPE inhibition is -0.72% (inactive).

For the molecule `Cc1nn(C)c(Cl)c1CN1CCCC(CO)(Cc2ccccc2)C1` (stereo not given), the CPE inhibition is 62.6% (inactive).

For `Cn1cc(CN2CCCC(CO)(Cc3ccccc3)C2)cn1` (stereo not given), the CPE inhibition is -1.49% (inactive).

Consider `Cc1nn(C)c(Cl)c1CN1CCCC(CO)(Cc2cccc(Cl)c2)C1` (stereo not given), for which the CPE inhibition was 68.4% (inactive).

Regarding `O=C(COC(=O)c1ccc(F)cc1F)Nc1cccnc1Cl`, the CPE inhibition was 1.68% (inactive).

Turning to `CSc1nc(N)c(NC(=O)c2ccc(Br)o2)c(=O)[nH]1`, the CPE inhibition is 0.99% (inactive).

Consider `CCOC(=O)c1c(C)[nH]c(C(=O)NCc2ccccn2)c1C`, for which the CPE inhibition is -0.66% (inactive).

On to `COc1ccc(NC(=S)NCCc2c(C)[nH]c3ccc(OC)cc23)cc1`, for which the CPE inhibition is 1.21% (inactive).

For `COc1ccc(NC(=O)CCn2c(=O)c3cccn3c3ccccc32)cc1`, the CPE inhibition is 3.29% (inactive).

`COc1ccc(NC(=O)CCn2c(=O)c3cccn3c3ccccc32)c(OC)c1`: the CPE inhibition was 8.66% (inactive).

In the case of `C=CCCCCCCCCC(=O)NN`, the CPE inhibition was 1.7% (inactive).

As to `Cc1cnc(NC(=O)Cc2c[nH]c3ccccc23)s1`, the CPE inhibition was 3.89% (inactive).

In the case of `CCc1nnc(NC(=O)Cc2c[nH]c3ccccc23)s1`, the CPE inhibition was 2.52% (inactive).

In the case of `NC(=O)[C@H]1CC2(CC(c3cccc(NC(=O)COc4ccc(Cl)cc4)c3)=NO2)CN1C(=O)c1ccc(Cl)cc1` (stereo not given in full), the CPE inhibition is -1.09% (inactive).

With `C/C=C(/C)C(=O)Nc1cccc(C2=NOC3(C2)C[C@@H](C(N)=O)N(C(=O)c2ccc(OC)cc2)C3)c1` (stereo not given in full), the CPE inhibition is 0.8% (inactive).

Consider `NC(=O)[C@@H]1CC2(CC(c3cccc(NC(=O)COc4ccc(Cl)cc4)c3)=NO2)CN1C(=O)c1ccccc1` (stereo not given in full), for which the CPE inhibition was 15.3% (inactive).

`C=C(C)C(=O)Nc1cccc(C2=NOC3(C2)C[C@H](C(N)=O)N(C(=O)c2ccccc2)C3)c1` (stereo not given in full): the CPE inhibition was 1.43% (inactive).

For `C=CCn1c(-c2cccn(Cc3ccc(Cl)cc3Cl)c2=O)n[nH]c1=S`, the CPE inhibition was 8.02% (inactive).

On to `CCCN1CCOC(CC(=O)Nc2ccc([N+](=O)[O-])cc2)C1=O` (stereo not given), for which the CPE inhibition is -1% (inactive).

Take `O=C(c1cccc(S(=O)(=O)N2CCCC2)c1)N1CCN(c2ncccn2)CC1`: the CPE inhibition is 1.05% (inactive).

As to `CCOC(=O)C1CCN(C(=O)c2cccc(S(=O)(=O)N3c4ccccc4CC3C)c2)CC1` (stereo not given), the CPE inhibition was 0.5% (inactive).

On to `CC1CN(C(=O)c2cccc(S(=O)(=O)Nc3ccc(Cl)cc3)c2)CC(C)O1` (stereo not given), for which the CPE inhibition is 4.6% (inactive).

Turning to `CCC(OC(=O)c1ccco1)C(=O)NCc1ccc(OC)cc1` (stereo not given), the CPE inhibition is 1.29% (inactive).

Regarding `O=C(O)/C(=C\c1cccc(F)c1)c1ccc(S(=O)(=O)N2CCCCC2)s1`, the CPE inhibition is 3.11% (inactive).

As for `COc1ccc2nc(/C=N/NC(=O)[C@H](CCSC)NC(=O)OC(C)(C)C)ccc2c1`, the CPE inhibition was 18.6% (inactive).

For the molecule `COc1ccc2nc(/C=N/NC(=O)CCCCCNC(=O)OC(C)(C)C)ccc2c1`, the CPE inhibition was 6.33% (inactive).

For `CCC(C)[C@H](NC(=O)OC(C)(C)C)C(=O)N/N=C/c1cccc2nccnc12` (stereo not given in full), the CPE inhibition is 0.75% (inactive).

For the molecule `Cc1ccc2cc(/C=N/NC(=O)[C@H](C)NC(=O)OC(C)(C)C)c(Cl)nc2c1`, the CPE inhibition is 2.96% (inactive).

`C(=C/c1ccnc2nc(SC/C=C/c3ccccc3)nn12)/c1ccccc1`: the CPE inhibition was 2.09% (inactive).

Consider `Cc1cccc(CCNC(=O)c2nnc(Cc3ccc(Cl)cc3)o2)c1`, for which the CPE inhibition is 2.96% (inactive).

With `CNc1cc(C(F)(F)F)nc(-c2ccccn2)n1`, the CPE inhibition was -0.28% (inactive).

In the case of `COc1cc(OC)cc(C(=O)Nc2cccc3c2CCCC3)c1`, the CPE inhibition was -0.47% (inactive).

In the case of `C=CCn1c(=O)c2c3c(sc2n2c(Nc4ccccc4)nnc12)CCCC3`, the CPE inhibition was 13.3% (inactive).

In the case of `O=C1OC(CCl)CN1Cc1ccc([N+](=O)[O-])cc1` (stereo not given), the CPE inhibition was 0.81% (inactive).

For the molecule `Cc1ccc(C)c(NC(=O)CN(C)C(=O)c2ccc(S(=O)(=O)N3CCCCCC3)cc2)c1`, the CPE inhibition was 0.63% (inactive).

For `O=C(CNC(=O)c1ccc(Br)cc1)N=Nc1c(O)[nH]c2ccc([N+](=O)[O-])cc12`, the CPE inhibition is 6.52% (inactive).

Consider `O=C(CNC(=O)c1ccco1)N=Nc1c(O)[nH]c2ccc(Br)cc12`, for which the CPE inhibition is 7.48% (inactive).

For `Cc1ccc(NCC(=O)N=Nc2c(O)[nH]c3ccc([N+](=O)[O-])cc23)cc1`, the CPE inhibition is 2.27% (inactive).

In the case of `O=C(N=Nc1c(O)[nH]c2ccc([N+](=O)[O-])cc12)c1ccccc1Cl`, the CPE inhibition is 3.59% (inactive).

`Cc1ccccc1NCC(=O)N=Nc1c(O)[nH]c2ccc([N+](=O)[O-])cc12`: the CPE inhibition was 0.48% (inactive).

In the case of `O=C(O)c1ccccc1N=Nc1c(O)[nH]c2ccc([N+](=O)[O-])cc12`, the CPE inhibition was 1.41% (inactive).
